Measurements taken from PubChem BioAssay AID2576 (National Center for Advancing Translational Sciences (NCATS), 2010).
Inconclusive results are not listed. Entries that show only a call come without a potency. Calls of active or inactive are those of the source. Calls come from the whole dose curve; as a rule, active = well fitted activation curve with a large enough effect; inconclusive = small, poorly fitted or top-dose-only effect, or effect the other way; inactive = flat fitted curve, though single readings scatter.

target: Pyruvate kinase PKM (Homo sapiens) (UniProt P14618); experiment: Secondary LDH Assay for Activators of Human Pyruvate Kinase M2 isoform: for Probe SAR; conditions: purified hPK-M2, LDH-coupled NADH fluorescence kinetic; series mostly up to 58.4 µM
Description: NIH Chemical Genomics Center [NCGC] Matthew G. Vander Heiden, M.D., Ph.D. [Harvard Medical School, 77 Avenue Louis Pasteur, Boston, MA 02115] NCGC Assay Overview: Human pyruvate kinase muscle 2 (hPK-M2)enzyme was supplied as a highly purified (>95% pure) preparation from Harvard Medical School and a secondary assay was used to evaluate compounds. This assay couples the formation of pyruvate from hPK-M2 using lactate dehydrogenase (LDH) and NADH. The depletion of NADH is followed in a fluorescent-based kinetic assay that follows the formation of pyruvate to lactate, as catalyzed LDH (described by Hannaert et al., 2002)1 Pyruvate kinase substrates, PEP and ADP, were present in the assay at 0.1 mM and 4 mM respectively. In this kinetic assay initial rates were determined by following the fluorescence of NADH depletion.
NCGC Assay Protocol Summary: Three uL of substrate mix (final concentration, 50 mM Tris-Cl pH 8.0, 200 mM KCl, 15 mM MgCl2, 0.1 mM PEP, 4.0 mM ADP, and 0.2 mM NADH) was dispensed into black-solid 1536 well plates. 23 nL of compounds were delivered by a pin tool and 1 uL of enzyme mix (final concentrations, 10 nM hPK-M2 and 1 uM of LDH) was added. Plates were immediately placed in ViewLux (Perkin Elmer) and NADH fluorescence was determined at 30 second exposure intervals for between 3 and 6 minutes. Data were normalized to the uninhibited and EC100 activation using known activators such as fructose-bis-phosphate.

Chain of Pyruvate kinase PKM (Homo sapiens) (P14618 whole entry, looked up, canonical isoform): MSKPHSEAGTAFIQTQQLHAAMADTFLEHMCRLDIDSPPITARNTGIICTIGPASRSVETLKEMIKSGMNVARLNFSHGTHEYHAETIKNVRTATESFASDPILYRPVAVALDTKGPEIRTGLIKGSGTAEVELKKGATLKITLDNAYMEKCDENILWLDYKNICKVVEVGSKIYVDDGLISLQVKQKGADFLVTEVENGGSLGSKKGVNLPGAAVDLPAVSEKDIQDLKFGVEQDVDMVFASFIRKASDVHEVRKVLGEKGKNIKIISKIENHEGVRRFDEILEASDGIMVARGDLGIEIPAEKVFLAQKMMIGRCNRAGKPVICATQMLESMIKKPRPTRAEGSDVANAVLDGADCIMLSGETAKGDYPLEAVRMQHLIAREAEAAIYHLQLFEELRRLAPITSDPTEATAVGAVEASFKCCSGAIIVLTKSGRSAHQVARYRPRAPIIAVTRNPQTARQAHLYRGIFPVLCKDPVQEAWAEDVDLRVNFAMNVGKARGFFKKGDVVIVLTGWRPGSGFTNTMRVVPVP

Structure (SMILES)	Potency
Cc1cc(N2C(=O)c3ccccc3C2=O)n[nH]1	inactive
O=C1c2ccccc2C(=O)N1c1ccc(Cl)cc1	inactive
O=S1(=O)N=C(Oc2ccccc2Cl)c2ccccc21	inactive
O=C1c2ccccc2C(=O)N1c1cc(=O)c2ccccc2[nH]1	inactive
O=C1c2ccccc2C(=O)N1c1ccccc1O	inactive
O=C1c2ccccc2C(=O)N1c1cccc2cccnc12	inactive
Cc1cccc(OC2=NS(=O)(=O)c3ccccc32)c1	inactive
O=C1c2ccccc2C(=O)N1c1cccc(Cl)c1	inactive
Cc1ccc(NS(=O)(=O)c2cc3c(cc2-c2ccccc2)NC(=O)CO3)cc1C	inactive
Cc1ccc(NS(=O)(=O)c2cc3c(cc2N(C)C)CCC(=O)N3)cc1C	1460 nM (active)
Cc1cc2c(s1)c1cnn(Cc3c(Cl)ccc(C)c3F)c(=O)c1n2C	562 nM (active)
CSc1cc2c(s1)c1cnn(Cc3cccc(O)c3)c(=O)c1n2C	206 nM (active)
Cc1nc(-c2ccc(S(=O)(=O)Nc3ccc(C)c(C)c3)s2)cs1	inactive
Fc1ccccc1-c1ccc(-c2nc3ccc(Cl)cn3c2Nc2ccc(Cl)cc2)o1	inactive
Cc1ccc2nc(-c3ccncc3)c(Nc3ccccc3)n2c1	inactive
Cc1ccc(-c2nc3cnccn3c2Nc2ccc(C(C)C)cc2)o1	inactive
O=C1c2ccccc2C(=O)N1c1ncccc1O	inactive
COc1cccc(OC2=NS(=O)(=O)c3ccccc32)c1	inactive
Cc1ccc(NC(=O)c2ccc3c(c2)CCC(=O)N3)cc1C	inactive
Cc1ccc(N[S+](=O)([O-])c2cc3c(cc2CCc2ccccc2)NC(=O)CO3)cc1C	inactive

Structure (SMILES)	Potency
O=C1c2ccccc2C(=O)N1Cc1ccccc1	inactive
Nc1cc(S(=O)(=O)N2CCN(S(=O)(=O)c3ccc4c(c3)OCCO4)CC2)ccn1	inactive
Cc1ccc2nc(-c3ccc(C)o3)c(Nc3ccc4c(c3)OCO4)n2c1	29100 nM (active)
Cc1cc2c(s1)c1cnn(Cc3cc(F)c(F)cc3F)c(=O)c1n2C	398 nM (active)
Cc1ccccc1OC1=NS(=O)(=O)c2ccccc21	inactive
COc1ccc(OC2=NS(=O)(=O)c3ccccc32)cc1	inactive
CC(=O)Nc1ccc(S(=O)(=O)Nc2ccc(C)c(C)c2)cc1	inactive
O=C1NS(=O)(=O)c2ccccc21	inactive
O=C1c2ccccc2C(=O)N1Cc1ccccn1	inactive
COc1cc(F)c(S(=O)(=O)N2CCCN(S(=O)(=O)c3cccc(N)c3)CC2)c(F)c1	1830 nM (active)
O=C1c2ccccc2C(=O)N1c1noc2ccccc12	inactive
Cc1ccccc1NS(=O)(=O)c1ccc2c(c1)CCC(=O)N2	6510 nM (active)
O=C1CCc2cc(S(=O)(=O)Nc3ccccn3)ccc2N1	inactive
CC(=O)N1c2ccc(S(=O)(=O)Nc3ccc(C)c(C)c3)cc2CC1C (stereo not given)	inactive
Cc1ccc(NS(=O)(=O)c2cc3c(cc2N(C)C)NC(=O)CC3)cc1C	1030 nM (active)
O=C1CCc2cc(S(=O)(=O)NCc3ccccc3)ccc2N1	inactive
Cc1ccc(NS(=O)(=O)c2ccc(Cl)cc2)cc1C	inactive
O=C1c2ccccc2C(=O)N1c1ccncc1	inactive
COc1ccccc1NS(=O)(=O)c1ccc2c(c1)CCC(=O)N2	inactive
O=S1(=O)N=C(Oc2ccccc2)c2ccccc21	inactive
